Inconclusive results are not listed. More than one record can exist for a structure, and the calls need not agree. The source made the active and inactive calls. Unless noted, calls follow the shape of the dose curve; as a rule, active = well fitted curve in the direction sought with a large enough effect in the repeat runs; inconclusive = weak or mixed curves; inactive = no such curve, though single readings can be large; an effect the other way counts as inactive or inconclusive.
Assays:
[1] = target: Retinoic acid receptor RXR-alpha (Homo sapiens) (UniProt P19793); experiment: qHTS assay to identify small molecule agonists of the RXR signaling pathway (AID 1159527; calls by dose curve; also: nearly all actives have a fitted effect of over 35% in size; also: potency is read from the fitted curve at half-maximal effect)
Sequence of Retinoic acid receptor RXR-alpha (Homo sapiens) (P19793 whole entry, looked up): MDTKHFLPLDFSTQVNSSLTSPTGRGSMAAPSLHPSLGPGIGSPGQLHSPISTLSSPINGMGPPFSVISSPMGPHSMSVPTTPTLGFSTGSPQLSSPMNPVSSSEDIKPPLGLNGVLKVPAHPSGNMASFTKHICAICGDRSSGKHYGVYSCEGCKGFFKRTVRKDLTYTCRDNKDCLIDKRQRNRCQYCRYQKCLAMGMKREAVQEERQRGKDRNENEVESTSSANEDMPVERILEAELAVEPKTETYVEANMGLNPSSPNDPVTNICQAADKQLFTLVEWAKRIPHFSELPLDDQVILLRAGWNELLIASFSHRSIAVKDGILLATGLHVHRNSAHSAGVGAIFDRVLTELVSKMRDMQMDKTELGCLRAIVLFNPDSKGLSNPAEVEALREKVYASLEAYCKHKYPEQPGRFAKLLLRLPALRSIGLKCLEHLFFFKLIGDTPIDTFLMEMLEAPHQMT
Summary of the method: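 GeneBLAzer RXR-alpha-UAS-bla HEK 293T cells in 2% charcoal-stripped FBS medium were exposed to compounds for 16 hr at 37 C in agonist mode. Beta-lactamase reporter read as 460/530 nm FRET ratio after 2 hr substrate loading.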

[2] = qHTS assay to identify small molecule agonists of the RXR signaling pathway - cell viability counter screen (AID 1159529); also: series mostly up to about 77 µM; nearly all actives have a fitted effect of over 50% in size
Summary of the method: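 RXR-alpha-UAS-bla HEK 293T cells in medium with 2% charcoal-stripped FBS were pre-incubated 5 hr, then compound-treated 16 hr at 37 C. Viability was read by CellTiter-Glo luminescence in the same wells as the beta-lactamase assay, with tetraoctyl ammonium bromide as positive control.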

[3] = qHTS assay to identify small molecule antagonists of the retinoid acid receptor (RAR) signaling pathway - cell viability counter screen (AID 1159551); also: nearly all actives have a fitted effect of over 35% in size
Summary of the method: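 Cells (C3RL4) are plated, incubated overnight, dosed with compound in DMSO, then given retinol at 1 uM final. After 6 h at 37 C, CellTiter-Glo is added and luminescence read following 30 min at room temperature.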

[4] = qHTS assay to identify small molecule antagonists of the retinoic acid receptor (RAR) signaling pathway (AID 1159552; also: nearly all actives have a fitted effect of over 50% in size)
Summary of the method: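 Retinol signaling pathway inhibitors screened in C3RL4 RARE-luciferase reporter cells seeded overnight at 37 C, then compounds added with 1 uM (final) retinol as pathway substrate. After 6 hr at 37 C, luciferase luminescence read after 30 min at room temperature.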

[5] = qHTS assay to identify small molecule agonists of the retinoic acid receptor (RAR) signaling pathway (AID 1159553)
Summary of the method: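 Seed C3RL4 reporter cells at 1,000 per well and incubate overnight at 37 C. Add compounds in DMSO, incubate 6 hr. Add luciferase reagent, wait 30 min at room temperature, read luminescence.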

[6] = qHTS assay to identify small molecule antagonists of the estrogen related receptor (ERR) signaling pathway from Tox21 library - cell viability counter screen (AID 1224834); also: nearly all actives have a fitted effect of over 30% in size
Summary of the method: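 ERR cells, 2,000/well; 6 h settle at 37 C/5% CO2; pin-tool compound transfer in DMSO; 17.5 h at 37 C; CellTiter-Fluor, 30 min; fluorescence intensity.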

[7] = target: Luciferin 4-monooxygenase (Photinus pyralis) (UniProt P08659); experiment: qHTS assay to identify small molecule inhibitors of firefly luciferase (AID 1224835); also: series mostly up to about 120 µM; nearly all actives have a fitted effect of over 25% in size
Sequence of Luciferin 4-monooxygenase (Photinus pyralis) (P08659 whole entry, looked up): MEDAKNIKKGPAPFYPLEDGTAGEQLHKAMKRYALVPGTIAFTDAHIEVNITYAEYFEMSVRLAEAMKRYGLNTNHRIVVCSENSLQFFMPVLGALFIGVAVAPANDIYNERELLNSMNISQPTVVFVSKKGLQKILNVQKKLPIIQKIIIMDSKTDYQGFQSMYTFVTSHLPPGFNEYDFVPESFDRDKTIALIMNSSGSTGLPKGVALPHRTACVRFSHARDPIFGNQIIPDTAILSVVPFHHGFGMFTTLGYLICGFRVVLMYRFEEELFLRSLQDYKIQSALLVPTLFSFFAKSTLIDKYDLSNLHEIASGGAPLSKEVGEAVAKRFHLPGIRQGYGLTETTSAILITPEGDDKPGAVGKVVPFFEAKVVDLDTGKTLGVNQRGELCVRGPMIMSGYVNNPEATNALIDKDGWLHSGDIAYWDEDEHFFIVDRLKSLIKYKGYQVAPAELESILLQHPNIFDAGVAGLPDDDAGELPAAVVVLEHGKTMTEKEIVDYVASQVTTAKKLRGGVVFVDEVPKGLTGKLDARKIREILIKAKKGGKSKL
Summary of the method: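 Biochemical qHTS: compounds run as interplate titrations against purified firefly enzyme, with D-luciferin and ATP each at its KM concentration. Light output recorded by CCD imaging.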

[8] = qHTS assay to identify small molecule agonists of the constitutive androstane receptor (CAR) signaling pathway - cell viability counter screen (AID 1224836); also: series mostly up to about 92 µM; nearly all actives have a fitted effect of over 45% in size
Summary of the method: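 HepG2 cells stably carrying hCAR and a CYP2B6-2.2kb reporter; 15-concentration compounds plus PK11195 (final 0.75 uM), 23 hr at 37 C/5% CO2. Viability read by CellTiter-Fluor fluorescence.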

[9] = qHTS assay to identify small molecule antagonists of the constitutive androstane receptor (CAR) signaling pathway - cell viability counter screen (AID 1224837); also: series mostly up to about 92 µM; nearly all actives have a fitted effect of over 45% in size
Summary of the method: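 Viability was measured with CellTiter-Fluor in a HepG2 line carrying stably transfected hCAR and a CYP2B6-2.2kb construct. Cells were exposed for 23 hr at 37 C to 15 compound concentrations with 50 nM CITCO as agonist.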

[10] = target: Nuclear receptor subfamily 1 group I member 3 (Homo sapiens) (UniProt Q14994); experiment: qHTS assay to identify small molecule antagonists of the constitutive androstane receptor (CAR) signaling pathway (AID 1224838);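 also: HepG2 cells stably expressing hCAR with CYP2B6 luciferase reporter stimulated by CITCO; nearly all actives have a fitted effect of over 40% in size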
Sequence of Nuclear receptor subfamily 1 group I member 3 (Homo sapiens) (Q14994 whole entry, looked up): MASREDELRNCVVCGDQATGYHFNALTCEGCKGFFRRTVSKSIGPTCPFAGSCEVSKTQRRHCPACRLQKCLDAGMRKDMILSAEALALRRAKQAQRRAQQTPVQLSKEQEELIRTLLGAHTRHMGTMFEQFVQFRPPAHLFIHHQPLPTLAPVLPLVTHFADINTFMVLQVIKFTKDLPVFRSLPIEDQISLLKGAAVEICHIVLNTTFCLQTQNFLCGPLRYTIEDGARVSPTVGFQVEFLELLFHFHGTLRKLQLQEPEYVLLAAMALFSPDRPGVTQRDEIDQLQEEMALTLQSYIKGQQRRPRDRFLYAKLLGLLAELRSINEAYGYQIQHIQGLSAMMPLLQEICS
Summary of the method: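 Antagonist mode used CITCO at a final 50 nM to activate CAR in human hepatoma HepG2 cells carrying stable hCAR and a 2.2 kb CYP2B6 promoter-luciferase construct. Compounds were tested at 15 concentrations over 24 h, with luminescence as the end point.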

[11] = target: Nuclear receptor subfamily 1 group I member 3 (Homo sapiens) (UniProt Q14994); experiment: qHTS assay to identify small molecule agonists of the constitutive androstane receptor (CAR) signaling pathway (AID 1224839); also: series mostly up to about 92 µM; nearly all actives have a fitted effect of over 15% in size
Summary of the method: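 HepG2 cells stably co-transfected with hCAR and a CYP2B6-2.2kb luciferase reporter; compounds at 15 concentrations with 0.75 uM PK11195 present. After 24 hr at 37 C, luciferase read by ONE-Glo luminescence.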

[12] = qHTS assay to identify small molecule antagonists of the estrogen related receptor signaling pathway with the pleiotropic PPARgamma coactivator (PGC) from Tox21 10K library - cell viability counter screen (AID 1224840; active = well fitted cell-killing curve with a large enough effect in the repeat runs, not every such curve was filed as active; also: nearly all actives have a fitted effect of over 40% in size)
Summary of the method: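 Multiplexed viability counter screen in the PGC/ERR cell line: cells treated with DMSO-dissolved compounds for 17.5 hours at 37 C, then viability measured as CellTiter-Fluor fluorescence.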

[13] = qHTS assay to identify small molecule antagonists of the estrogen related receptor signaling pathway with the pleiotropic PPARgamma coactivator (PGC) from Tox21 10K library (AID 1224841; call rule not given here; also: series mostly up to about 92 µM; actives are mostly falling curves and most rising ones were filed inactive; nearly all actives have a fitted effect of over 50% in size)
Summary of the method: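 Steps: plate 2,000 PGC/ERR cells per well; incubate 6 h at 37 C with 5% CO2; transfer compounds from DMSO stocks by pin tool; incubate 18 h at 37 C; add One-Glo; measure luminescence 30 min later.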

[14] = qHTS assay to identify small molecule agonists of the estrogen related receptor signaling pathway with the pleiotropic PPARgamma coactivator (PGC) from Tox21 10K library (AID 1224842); also: nearly all actives have a fitted effect of over 15% in size
Summary of the method: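 PGC/ERR reporter cell line, 2,000 cells per well, incubated 6 h at 37 C before 23 nL compound in DMSO was added. After 18 h at 37 C, One-Glo luminescence read following 30 min at room temperature.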

[15] = qHTS assay to identify small molecule antagonists of the estrogen related receptor (ERR) signaling pathway - cell viability counter screen (AID 1224818); also: series mostly up to about 46 µM
Summary of the method: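 ERR cells, 2,000/well; 6 h settle at 37 C/5% CO2; compound pin transfer (DMSO); 17.5 h at 37 C; CellTiter-Fluor, 30 min, fluorescence read.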

[16] = qHTS assay to identify small molecule antagonists of the estrogen related receptor (ERR) signaling pathway (AID 1224819;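 also: luminescence from an ERR-driven luciferase reporter measured with One-Glo reagent; series mostly up to about 46 µM; nearly all actives have a fitted effect of over 50% in size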)
Summary of the method: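 qHTS in ERR cells, 2,000/well, 1536 format. Cpd (DMSO) added after 6 h settle, 18 h 37 C. One-Glo luminescence, 30 min RT.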

[17] = qHTS assay to identify small molecule agonists of the estrogen related receptor (ERR) signaling pathway (AID 1224820)
Summary of the method: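 Luminescence readout (One-Glo, 30 min RT) from NTP-supplied ERR cell line exposed to compounds for 18 h at 37 C. Cells seeded 2,000 per well and pre-incubated 6 h before pin-tool compound transfer.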

[18] = test system: estrogen-related receptor alpha (ERRalpha) with PGC-1alpha coactivator, human; experiment: qHTS assay to identify small molecule antagonists of the estrogen related receptor signaling pathway with the pleiotropic PPARgamma coactivator (PGC) (AID 1224821; calls by dose curve)
Summary of the method: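 PGC/ERR reporter cells; 6 h pre-incubation 37 C/5% CO2; pin-tool compound in DMSO, 18 h 37 C; One-Glo added, 30 min RT; luminescence read. qHTS antagonist mode.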

[19] = qHTS assay to identify small molecule antagonists of the estrogen related receptor signaling pathway with the pleiotropic PPARgamma coactivator (PGC) cell viability counter screen (AID 1224822;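 also: series mostly up to about 46 µM; viability read after 17.5 h compound exposure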)
Summary of the method: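 Multiplexed viability counter screen run in PGC/ERR cells treated with compounds for 17.5 h at 37 C; live-cell protease signal measured by CellTiter-Fluor fluorescence.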

[20] = qHTS assay to identify small molecule agonists of the estrogen related receptor signaling pathway with the pleiotropic PPARgamma coactivator (PGC) (AID 1224823)
Summary of the method: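 Luminescence readout (One-Glo, 30 min RT) from PGC/ERR cell line treated 18 h at 37 C with pin-tool-delivered DMSO compound solutions; cells plated 6 h before dosing. Quantitative HTS format.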

Measured: Potency

CC(C)[C@@H]1CC[C@@H](C)C[C@H]1O
not listed: [13] | [14] | [15] | [16] | [17] | [18] | [19] | [20]
inactive: all other assays above

O=c1cc[nH]c(=S)[nH]1
493 nM (active) and inactive: [1]
not listed: [15] | [16] | [17] | [18] | [19] | [20]
inactive: all other assays above

CCCC(O)C(CC)CO (configuration not stated)
inactive: [1] | [2] | [3] | [6] | [7] | [8] | [9] | [12]

COc1ccc2[nH]cc(CCNC(C)=O)c2c1
not listed: [4] | [5]
inactive: all other assays above

Source: PubChem BioAssay (Tox21)
